Measurements taken from PubChem BioAssay.
“And” between values parts separate entries of the source, which are not always exact repeats. Equal values may be shown once. The source made the active and inactive calls.

Experiments:
[1] = anti-His antibody binders, primary screen, artefact control for SMM control protein annotation, biochemical, small-molecule microarray, 635 nm fluorescence (AID 1128); conditions: anti-His Alexa647 antibody binding, higher = more signal;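 note: score merges feature fluorescence with signal-to-noise for each printed compound spot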
[2] = system: Human papillomavirus type 1a E7 protein (residues 1-88); test: HPV1a E7 small-molecule binders, primary screen, biochemical, small-molecule microarray, residues 1-88, 635 nm (AID 1129); conditions: small-molecule microarray binding, fluorescence 635 nm; higher = more signal
[3] = molecular target: Focal adhesion kinase 1 (Homo sapiens) (UniProt Q05397); test: small-molecule microarray binders of FAK, primary screen, biochemical, 635/667 nm fluorescence, BSA, DTT (AID 1130); conditions: PTK2 binding, 635 nm fluorescence, higher = more signal;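 note: composite of spot emission at 667 nm and signal to noise over triplicate slides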
[4] = system: Fibrinogen (Alexa647-labelled); test: fibrinogen binders on compound microarrays, profiling panel, artefact control for SMM control-protein annotation, biochemical, small-molecule microarray, 635/667 nm fluorescence (AID 1131); conditions: fibrinogen-A647 binding fluorescence, higher = more signal;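 note: z-score merges 667 nm fluorescence with per-spot signal-to-noise over triplicate slides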
[5] = molecular target: Follistatin (Homo sapiens) (UniProt P19883); test: follistatin binders on small-molecule microarrays, primary screen, biochemical, small-molecule microarray, 635/667 nm fluorescence (AID 1132); conditions: FST binding, 635 nm fluorescence, higher = more signal
[6] = molecular target: Fibroblast growth factor 2 (Homo sapiens) (UniProt P09038); test: FGF2 binders on small-molecule microarrays, primary screen, biochemical, small-molecule microarray, 635/667 nm fluorescence (AID 1133); conditions: small-molecule microarray binding, FGF2, fluorescence 635/667; higher = more signal
[7] = mitochondrial membrane potential change in A549 cells, profiling panel, cell-based, JC-1 fluorescence, basal, 24 h, 100 nL (AID 1138); conditions: higher = more signal;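 note: A549 lung adenocarcinoma cells under basal conditions with no added stimulus; test concentration not given here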
Lefty1 = Lefty1 binders on small-molecule microarrays, primary screen, biochemical, small-molecule microarray, 635/667 nm fluorescence (AID 1139); conditions: small-molecule microarray binding, fluorescence 635/667; higher = more signal
[8] = system: wheat germ agglutinin (Triticum aestivum), Alexa647-labelled; test: wheat germ agglutinin binders on compound microarrays, profiling panel, artefact control for SMM control-protein annotation, biochemical, small-molecule microarray, 635/667 nm fluorescence (AID 1140); conditions: WGA-A647 binding, 635 nm fluorescence, higher = more signal;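 note: score merges 667 nm feature emission with signal to noise over triplicate slides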
[9] = molecular target: Luciferin 4-monooxygenase (Photinus pyralis) (UniProt P08659); test: firefly luciferase enzyme inhibitors, primary screen, biochemical, luminescence, purified enzyme, 2006 set (AID 1141); conditions: SteadyGlo luminescence, 30 min, higher = more signal, called active from +8 up or from −8 down;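 note: cell-free assay with purified firefly luciferase at 100 ng per well in PBS; test concentration not given here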
Luciferin 4-monooxygenase (Photinus pyralis), sequence (P08659 whole entry, looked up): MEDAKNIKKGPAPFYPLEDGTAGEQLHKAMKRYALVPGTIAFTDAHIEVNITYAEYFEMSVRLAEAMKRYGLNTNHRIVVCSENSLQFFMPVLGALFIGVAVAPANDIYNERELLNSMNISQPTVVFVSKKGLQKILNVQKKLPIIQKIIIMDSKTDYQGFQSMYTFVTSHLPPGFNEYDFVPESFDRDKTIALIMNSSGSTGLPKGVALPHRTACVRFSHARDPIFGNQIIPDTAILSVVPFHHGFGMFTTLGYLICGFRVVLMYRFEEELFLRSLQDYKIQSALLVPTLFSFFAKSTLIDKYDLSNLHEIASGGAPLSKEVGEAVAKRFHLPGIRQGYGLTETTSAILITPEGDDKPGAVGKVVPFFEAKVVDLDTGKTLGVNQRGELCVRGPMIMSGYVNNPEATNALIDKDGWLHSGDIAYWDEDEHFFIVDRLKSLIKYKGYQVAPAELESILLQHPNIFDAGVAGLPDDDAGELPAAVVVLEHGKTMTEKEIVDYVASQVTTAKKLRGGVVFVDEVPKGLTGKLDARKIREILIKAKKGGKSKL

Focal adhesion kinase 1 (Homo sapiens), sequence (Q05397 whole entry, looked up): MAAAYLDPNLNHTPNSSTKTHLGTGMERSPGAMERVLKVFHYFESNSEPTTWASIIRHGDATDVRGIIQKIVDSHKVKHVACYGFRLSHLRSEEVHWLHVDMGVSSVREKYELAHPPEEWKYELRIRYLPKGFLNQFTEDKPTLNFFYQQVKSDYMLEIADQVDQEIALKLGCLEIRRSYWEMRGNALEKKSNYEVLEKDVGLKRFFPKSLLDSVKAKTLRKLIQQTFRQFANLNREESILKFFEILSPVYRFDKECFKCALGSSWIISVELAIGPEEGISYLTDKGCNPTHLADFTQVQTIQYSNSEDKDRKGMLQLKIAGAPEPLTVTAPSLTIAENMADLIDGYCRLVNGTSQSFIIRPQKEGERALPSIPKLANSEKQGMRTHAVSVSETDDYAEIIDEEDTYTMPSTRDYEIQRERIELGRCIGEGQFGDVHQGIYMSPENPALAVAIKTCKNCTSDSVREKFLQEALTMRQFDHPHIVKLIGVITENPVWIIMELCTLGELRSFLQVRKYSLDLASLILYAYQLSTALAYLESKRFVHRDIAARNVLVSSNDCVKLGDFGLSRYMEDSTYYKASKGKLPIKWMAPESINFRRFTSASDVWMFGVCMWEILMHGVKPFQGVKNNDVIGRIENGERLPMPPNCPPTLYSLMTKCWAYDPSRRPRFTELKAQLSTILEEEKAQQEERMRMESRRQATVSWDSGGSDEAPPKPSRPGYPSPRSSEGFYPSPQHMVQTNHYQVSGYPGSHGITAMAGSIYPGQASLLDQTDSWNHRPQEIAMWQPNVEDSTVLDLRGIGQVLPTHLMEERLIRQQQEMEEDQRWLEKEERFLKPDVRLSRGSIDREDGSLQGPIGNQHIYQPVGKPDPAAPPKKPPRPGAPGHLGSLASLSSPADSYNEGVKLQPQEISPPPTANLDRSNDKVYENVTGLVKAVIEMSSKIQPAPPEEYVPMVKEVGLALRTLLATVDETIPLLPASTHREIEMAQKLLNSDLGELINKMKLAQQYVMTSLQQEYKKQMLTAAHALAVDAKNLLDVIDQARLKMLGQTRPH
Follistatin (Homo sapiens), sequence (P19883 whole entry, looked up): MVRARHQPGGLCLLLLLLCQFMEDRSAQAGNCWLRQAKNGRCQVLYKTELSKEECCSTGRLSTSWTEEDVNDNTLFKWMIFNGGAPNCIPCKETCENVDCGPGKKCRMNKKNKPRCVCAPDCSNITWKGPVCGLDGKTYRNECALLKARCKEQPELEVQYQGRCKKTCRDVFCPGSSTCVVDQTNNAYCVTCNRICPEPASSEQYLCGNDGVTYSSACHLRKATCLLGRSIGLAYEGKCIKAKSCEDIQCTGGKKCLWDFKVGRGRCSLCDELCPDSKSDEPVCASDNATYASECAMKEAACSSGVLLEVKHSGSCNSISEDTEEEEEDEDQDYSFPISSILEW
Fibroblast growth factor 2 (Homo sapiens), sequence (P09038 whole entry, looked up): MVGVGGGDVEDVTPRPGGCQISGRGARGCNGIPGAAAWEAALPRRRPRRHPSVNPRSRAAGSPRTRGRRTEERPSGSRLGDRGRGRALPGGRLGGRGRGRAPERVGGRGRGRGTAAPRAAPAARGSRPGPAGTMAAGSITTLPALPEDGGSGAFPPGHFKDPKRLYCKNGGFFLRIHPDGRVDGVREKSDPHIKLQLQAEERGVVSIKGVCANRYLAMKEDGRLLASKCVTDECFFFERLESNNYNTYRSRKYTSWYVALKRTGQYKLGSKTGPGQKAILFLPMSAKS

SMILES	composite z-score [1]	composite z-score [2]	composite z-score [3]	composite z-score [4]	composite z-score [5]	composite z-score [6]	z-score [7]	composite z-score (Lefty1)	composite z-score [8]	z-score [9]
CCOC(=O)[C@@H]1CC=C2CC1C(=O)N1CCC[C@@H]1[C@H]2O[Si](C)(C)C(C)(C)C (stereo not given in full)	-1.02 and -0.542	-0.419 and -0.434	-0.758 and -0.489	-0.454 and -1.61	-0.76 and -0.645	-0.424 and -0.469	-0.827 and -0.338	-0.224 and -0.132	-0.992 and -0.976	0.0411 (inactive) and 0.838 (inactive)
CCOC(=O)NN=C1C[C@@H](O)[C@@H](O)[C@@H]2[C@@H]3C(=O)N(Cc4ccccc4)C(=O)[C@@H]3CC[C@@H]12	0.82	0.561	-0.118	0.669	0.408	0.371	-0.222	0.665	0.0775	0.66 (inactive)
CCCNC(=O)OC[C@H]1O[C@H](CCON=C(C)CCN2CCc3nc(-c4ccccc4)c(-c4ccccc4)cc3C2)C=C[C@@H]1Oc1ccc(OC)cc1	1.29	0.0969	0.301	0.283	0.295	0.279	1.87	0.236	0.356	-0.076 (inactive)
COC(=O)[C@@]1(Cc2ccc(F)cc2)[C@H]2c3cc(C(=O)N4CCCC4)n(Cc4c(CO)[nH]cc(C)c4=O)c3C[C@H]2CN1C(=O)c1ccccc1	2.37 and 2.39	0.709 and 1.18	1.1 and 1.41	1.01 and -0.216	0.529 and 0.121	-0.351 and -0.789	0.395 and 0.404	-0.212 and -1.02	1.16 and 0.234	2.01 (inactive) and 1.01 (inactive)
C[N+](C)(C)CCCCNC(=O)[C@H]1C[C@H]2C(=O)N[C@@H](CCCC[N+](C)(C)C)C(=O)N2[C@H]1c1ccc(O)cc1	2.99 and 3.33	0.395 and -1.59	0.267 and -0.478	0.56 and -1.1	1.57 and 1.45	2.01 and 1.99	-0.0637 and -0.967	1.62 and 1.64	-0.608 and -1.01	0.325 (inactive) and 0.332 (inactive)
C=CCN(CCCCC)C(=O)C1N(C(C)(C)CO)C(=O)C2C(C(=O)O)C3C=CC21O3 (stereo not given)	-0.608 and -2.12	-0.943 and -0.793	-0.132 and -1.41	-2.7 and -1.18	-1.39 and -2.44	-2.46 and -1.74	-0.401 and 0.244	-1.1 and -1.42	-0.356 and -1.51	0.169 (inactive) and 0.977 (inactive)
O=C(NN=C1C[C@@H](O)[C@@H](O)[C@@H]2[C@@H]3C(=O)N(Cc4ccc5c(c4)OCO5)C(=O)[C@@H]3CC[C@H]12)OCc1ccccc1	-0.668	-0.429	-0.0697	-0.507	-1.07	-0.274	-0.174	-0.418	-0.754	0.0421 (inactive)
C=CCN(Cc1ccccc1)C(=O)C1N(c2c(Cl)cccc2CO)C(=O)C2C(C(=O)O)C3C=CC21O3 (stereo not given)	-1.57 and -1.25	-2.28 and -0.762	-1.12 and -0.942	-1.61 and -1.28	-2.48 and -2.78	-1.21 and -1.62	1.29 and -0.936	-3.16 and -3	-1.9 and -1.22	-1.28 (inactive) and 1.17 (inactive)
C[C@@H](c1ccccc1)N1C(=O)[C@H]2[C@H]3[C@H](O)[C@H](O)CC(=O)[C@@H]3CC[C@H]2C1=O	0.338	0.793	0.866	0.212	0.605	1.08	0.792	1.64	0.108	-1.87 (inactive)
CC(C)OC(=O)C=C1C[C@@H](c2ccccc2)O[C@@H](c2ccccc2)O1	0.871 and 1.47	1.23 and 1.25	0.255 and 0.796	0.977 and 0.962	1.26 and 1.31	1.42 and 1.02	1.55 and 0.229	1.11 and 1.31	0.824 and 1.3	0.992 (inactive) and -0.692 (inactive)
C#CCCCON=C1C[C@@H](O)[C@@H](O)[C@@H]2[C@@H]3C(=O)N(C4CCCCC4)C(=O)[C@@H]3CC[C@H]12	1.31	1.1	0.498	0.962	-0.0195	0.0951	0.83	0.112	0.698	-1.01 (inactive)
C=CCN(C(=O)C(c1cccs1)N(C(=O)/C=C\C(=O)O)C(C)(C)CO)c1ccc(OC)cc1 (stereo not given)	-1.01 and -0.0442	-0.392 and -0.41	-0.675 and 1.18	-0.809 and -1.04	-1.7 and -1.17	-0.855 and -0.862	1.11 and 1.74	-1.22 and -0.566	-0.747 and -0.0298	-2.86 (inactive) and -5.74 (inactive)
C=CCN(C(=O)C1N(CCOCCO)C(=O)C2C(C(=O)O)C3C=CC21O3)C(C)(C)C (stereo not given)	-0.673 and -0.976	-1.66 and -0.815	-0.324 and -0.708	-4.25 and -0.473	-2.09 and -1.58	-1.27 and -2.81	-0.147 and -0.774	-1.43 and -1.07	-0.511 and -0.0854	-0.352 (inactive) and 0.274 (inactive)
C=C[C@H](OC)[C@@H](O)c1ccc(O)c(F)c1	-0.876 and -0.764	-1.22 and -1.21	-0.918 and -0.807	-2.91 and -1.06	-1.25 and -1.48	-0.826 and -1.47	-0.547 and -0.0182	-2.23 and -1.28	-1.47 and 0.129	-0.173 (inactive) and -0.446 (inactive)
C=CCN(CCCC)C(=O)C(c1cccs1)N(C(=O)/C=C\C(=O)O)c1ccc(CCO)cc1 (stereo not given)	1.25 and -2.52	-0.505 and -1.38	-0.504 and -1.21	-1.08 and -1.59	-1.43 and -2.34	-1.47 and -2.18	0.65 and 0.624	-1.58 and -2.71	0.266 and -2.25	-2.48 (inactive) and -2.8 (inactive)
Cc1ccc(S(=O)(=O)N[C@H]2COC(=O)[C@@H](Cc3ccccc3)NC(=O)[C@@H](C)COC(=O)CC=C[C@@H]2C)cc1	-0.619 and 1.81	-0.95 and -0.164	-0.282 and 0.116	-0.747 and -0.0169	1.18 and 0.825	0.575 and 0.462	0.636 and -1.01	0.678 and 0.882	-0.892 and -0.0489	-0.287 (inactive) and -0.431 (inactive)
